Results reported in PubChem BioAssay.
Activity calls are given as the source filed them.

Assays:
[1] = binders of probe aFSTL3 on microarray, primary screen, stem cell growth factor project, biochemical, small-molecule microarray, fluorescence 635/667 (AID 1064); conditions: higher = more signal;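 also: measures binding of the biotinylated anti-FSTL3 antibody to printed compounds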
[2] = binders from COS7 lysate, DM2A8 probe, primary screen, torsin A project, cell lysate, small-molecule microarray, fluorescence 635/667 (AID 1065); conditions: higher = more signal, COS7 lysate expressing mutant human TOR1A
[3] = binders of probe aFGF2 on microarray, primary screen, stem cell growth factor project, biochemical, small-molecule microarray, fluorescence 635/667 (AID 1067); conditions: higher = more signal;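 also: measures binding of biotinylated aFGF2 protein to printed compounds on slides; z-score merges feature fluorescence and signal-to-noise across triplicate slides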
[4] = binders of probe aFGF10 on microarray, primary screen, stem cell growth factor project, biochemical, small-molecule microarray, fluorescence 635/667 (AID 1071); conditions: higher = more signal;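 also: score merges 667 nm spot intensity and signal to noise from triplicate slides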
[5] = target: Neurogenic locus notch homolog protein 2 (Homo sapiens) (UniProt Q04721); assay: Notch2 binders on small-molecule microarrays, primary screen, biochemical, small-molecule microarray, 635 nm fluorescence, stem cell growth factors (AID 1073); conditions: Notch2 binding, higher = more signal
[6] = target: Pro-neuregulin-1, membrane-bound isoform (Homo sapiens) (UniProt Q02297); assay: NRG1 binders on small-molecule microarrays, primary screen, psychiatric disease protein project, biochemical, small-molecule microarray, fluorescence 635/667 (AID 1075); conditions: NRG1 binding, 635 nm fluorescence, higher = more signal;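 also: score combines 667 nm spot fluorescence with signal to noise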
[7] = tested on: Neuregulin-1 EGF-like domain; assay: binders of neuregulin-1 EGF-like domain, primary screen, biochemical, small-molecule microarray, 635 nm fluorescence (AID 1081); conditions: small-molecule microarray binding, higher = more signal;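 also: binding of the protein to compounds printed on small-molecule microarray slides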
[8] = FRG1 promoter luciferase signal modulators, primary screen, FRG1 inhibition for FSHD, cell-based, C2C12 myotubes, firefly/Renilla luciferase, luminescence (AID 1084); conditions: higher = more signal, called active from +8 up or from −8 down
[9] = binders of probe aFST on microarray, primary screen, stem cell growth factor project, biochemical, small-molecule microarray, fluorescence 635/667 (AID 1086); conditions: higher = more signal;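 also: score merges 667 nm fluorescence with signal-to-noise of each printed compound spot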
[10] = binders of probe aHhip on microarray, primary screen, stem cell growth factor project, biochemical, small-molecule microarray, fluorescence 635/667 (AID 1087); conditions: higher = more signal;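 also: score merges spot fluorescence at 667nm with spot signal to noise ratio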
[11] = tested on: PRMT1 (protein arginine N-methyltransferase 1); assay: PRMT1 binders on small-molecule microarrays, primary screen, biochemical, small-molecule microarray, 635 nm fluorescence (AID 1088); conditions: small-molecule microarray binding, higher = more signal;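 also: binding of Prmt1 protein to compounds spotted on small-molecule microarray slides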
[12] = yeast growth modulation, basal conditions, primary screen, YJM789 clinical isolate, OD600, 24 h (AID 1089);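 also: growth of clinical yeast isolate S. cerevisiae YJM 789 seeded 1000 cells per well; test concentration not given here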; conditions: S. cerevisiae YJM789 growth, higher = more signal, called active from +8 up or from −8 down
[13] = fission yeast growth modulation, primary screen, strain 972, OD600, 24 h, no modulator (AID 1090);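 also: basal condition with compound alone and no growth modifier present; test concentration not given here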; conditions: S. pombe 972 growth, higher = more signal, called active from +8 up or from −8 down
[14] = S. cerevisiae growth modulation with rapamycin, primary screen, strain BY4716, OD600, 96 h (AID 1091); conditions: higher = more signal, called active from +8 up or from −8 down; also: test concentration not given here
[15] = target: Torsin-1A-interacting protein 2 (Homo sapiens) (UniProt Q8NFQ8); assay: LULL1 binders on small-molecule microarray, primary screen, cell lysate, human LULL1 lysate, 635/667 nm fluorescence (AID 1092); conditions: hLULL1 lysate binding, 635 nm fluorescence, higher = more signal;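 also: probe is lysate of COS7 cells overexpressing human LULL1; score merges per-feature 667 nm fluorescence with signal-to-noise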
[16] = E. coli growth modulation, two-sided OD650, primary screen, E. coli filamentation project, strain DRC41, 24 h (AID 1093); conditions: OD650, 24 h, higher = more signal, called active from +8 up or from −8 down;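 also: MC1000 strain lacking acrAB efflux and sulA so SOS filamentation is blocked; test concentration not given here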
[17] = small-molecule microarray binders of probe aLefty2, primary screen, biochemical, biotinylated probe, 635/667 nm fluorescence (AID 1094); conditions: higher = more signal;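 also: score merges spot fluorescence near 667 nm with spot signal-to-noise ratio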
[18] = tested on: Noggin (protein binding on small-molecule microarray); assay: Noggin binders on small-molecule microarray, primary screen, biochemical, 635/667 nm fluorescence (AID 1095); conditions: 635 nm fluorescence, higher = more signal;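 also: score merges 667 nm feature fluorescence with signal to noise over triplicate slides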
[19] = target: Neurogenic locus notch homolog protein 3 (Homo sapiens) (UniProt Q9UM47); assay: NOTCH3 binders on small-molecule microarray, primary screen, biochemical, 635/667 nm fluorescence (AID 1096); conditions: NOTCH3 binding, 635 nm fluorescence, higher = more signal
[20] = small-molecule microarray binders of probe aEGFR, primary screen, biochemical, biotinylated probe, 635/667 nm fluorescence (AID 1097); conditions: higher = more signal;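 also: probe is a biotinylated anti-EGFR antibody binding compounds printed on slides; score combines fluorescence near 667 nm and signal to noise of each spot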

Sequence of Pro-neuregulin-1, membrane-bound isoform (Homo sapiens) (Q02297 whole entry, looked up, the tested form may be a part, canonical isoform): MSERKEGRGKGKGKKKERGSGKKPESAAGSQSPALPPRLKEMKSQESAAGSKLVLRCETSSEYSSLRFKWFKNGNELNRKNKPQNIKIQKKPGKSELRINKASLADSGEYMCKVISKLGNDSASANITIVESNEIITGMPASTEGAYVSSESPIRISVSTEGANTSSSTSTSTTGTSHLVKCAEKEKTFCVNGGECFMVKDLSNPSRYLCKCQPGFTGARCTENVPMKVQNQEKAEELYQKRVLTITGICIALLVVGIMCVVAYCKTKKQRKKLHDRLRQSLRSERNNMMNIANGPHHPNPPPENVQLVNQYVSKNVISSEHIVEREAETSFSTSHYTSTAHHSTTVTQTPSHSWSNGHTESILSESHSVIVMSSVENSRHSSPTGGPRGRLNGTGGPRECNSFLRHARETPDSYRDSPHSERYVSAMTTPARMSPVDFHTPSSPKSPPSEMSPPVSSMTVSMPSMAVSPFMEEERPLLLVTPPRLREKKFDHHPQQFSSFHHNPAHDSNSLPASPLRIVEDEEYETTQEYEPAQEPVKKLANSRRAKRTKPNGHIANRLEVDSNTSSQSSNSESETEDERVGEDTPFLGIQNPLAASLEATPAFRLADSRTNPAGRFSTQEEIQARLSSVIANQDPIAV
Sequence of Torsin-1A-interacting protein 2 (Homo sapiens) (Q8NFQ8 whole entry, looked up): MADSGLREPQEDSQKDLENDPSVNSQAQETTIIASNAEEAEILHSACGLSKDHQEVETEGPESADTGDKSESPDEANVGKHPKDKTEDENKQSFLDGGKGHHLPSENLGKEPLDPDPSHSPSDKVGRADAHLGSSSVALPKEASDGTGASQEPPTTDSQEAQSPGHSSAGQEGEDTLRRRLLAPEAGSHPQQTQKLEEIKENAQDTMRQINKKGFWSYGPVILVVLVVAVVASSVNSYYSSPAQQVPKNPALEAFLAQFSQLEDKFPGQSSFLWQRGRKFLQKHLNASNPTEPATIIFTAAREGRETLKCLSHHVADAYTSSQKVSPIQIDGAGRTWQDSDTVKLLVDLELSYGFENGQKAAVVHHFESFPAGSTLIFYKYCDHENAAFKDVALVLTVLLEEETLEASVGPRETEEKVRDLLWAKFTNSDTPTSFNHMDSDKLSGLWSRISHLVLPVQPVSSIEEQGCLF
Sequence of Neurogenic locus notch homolog protein 2 (Homo sapiens) (Q04721 whole entry, looked up, canonical isoform): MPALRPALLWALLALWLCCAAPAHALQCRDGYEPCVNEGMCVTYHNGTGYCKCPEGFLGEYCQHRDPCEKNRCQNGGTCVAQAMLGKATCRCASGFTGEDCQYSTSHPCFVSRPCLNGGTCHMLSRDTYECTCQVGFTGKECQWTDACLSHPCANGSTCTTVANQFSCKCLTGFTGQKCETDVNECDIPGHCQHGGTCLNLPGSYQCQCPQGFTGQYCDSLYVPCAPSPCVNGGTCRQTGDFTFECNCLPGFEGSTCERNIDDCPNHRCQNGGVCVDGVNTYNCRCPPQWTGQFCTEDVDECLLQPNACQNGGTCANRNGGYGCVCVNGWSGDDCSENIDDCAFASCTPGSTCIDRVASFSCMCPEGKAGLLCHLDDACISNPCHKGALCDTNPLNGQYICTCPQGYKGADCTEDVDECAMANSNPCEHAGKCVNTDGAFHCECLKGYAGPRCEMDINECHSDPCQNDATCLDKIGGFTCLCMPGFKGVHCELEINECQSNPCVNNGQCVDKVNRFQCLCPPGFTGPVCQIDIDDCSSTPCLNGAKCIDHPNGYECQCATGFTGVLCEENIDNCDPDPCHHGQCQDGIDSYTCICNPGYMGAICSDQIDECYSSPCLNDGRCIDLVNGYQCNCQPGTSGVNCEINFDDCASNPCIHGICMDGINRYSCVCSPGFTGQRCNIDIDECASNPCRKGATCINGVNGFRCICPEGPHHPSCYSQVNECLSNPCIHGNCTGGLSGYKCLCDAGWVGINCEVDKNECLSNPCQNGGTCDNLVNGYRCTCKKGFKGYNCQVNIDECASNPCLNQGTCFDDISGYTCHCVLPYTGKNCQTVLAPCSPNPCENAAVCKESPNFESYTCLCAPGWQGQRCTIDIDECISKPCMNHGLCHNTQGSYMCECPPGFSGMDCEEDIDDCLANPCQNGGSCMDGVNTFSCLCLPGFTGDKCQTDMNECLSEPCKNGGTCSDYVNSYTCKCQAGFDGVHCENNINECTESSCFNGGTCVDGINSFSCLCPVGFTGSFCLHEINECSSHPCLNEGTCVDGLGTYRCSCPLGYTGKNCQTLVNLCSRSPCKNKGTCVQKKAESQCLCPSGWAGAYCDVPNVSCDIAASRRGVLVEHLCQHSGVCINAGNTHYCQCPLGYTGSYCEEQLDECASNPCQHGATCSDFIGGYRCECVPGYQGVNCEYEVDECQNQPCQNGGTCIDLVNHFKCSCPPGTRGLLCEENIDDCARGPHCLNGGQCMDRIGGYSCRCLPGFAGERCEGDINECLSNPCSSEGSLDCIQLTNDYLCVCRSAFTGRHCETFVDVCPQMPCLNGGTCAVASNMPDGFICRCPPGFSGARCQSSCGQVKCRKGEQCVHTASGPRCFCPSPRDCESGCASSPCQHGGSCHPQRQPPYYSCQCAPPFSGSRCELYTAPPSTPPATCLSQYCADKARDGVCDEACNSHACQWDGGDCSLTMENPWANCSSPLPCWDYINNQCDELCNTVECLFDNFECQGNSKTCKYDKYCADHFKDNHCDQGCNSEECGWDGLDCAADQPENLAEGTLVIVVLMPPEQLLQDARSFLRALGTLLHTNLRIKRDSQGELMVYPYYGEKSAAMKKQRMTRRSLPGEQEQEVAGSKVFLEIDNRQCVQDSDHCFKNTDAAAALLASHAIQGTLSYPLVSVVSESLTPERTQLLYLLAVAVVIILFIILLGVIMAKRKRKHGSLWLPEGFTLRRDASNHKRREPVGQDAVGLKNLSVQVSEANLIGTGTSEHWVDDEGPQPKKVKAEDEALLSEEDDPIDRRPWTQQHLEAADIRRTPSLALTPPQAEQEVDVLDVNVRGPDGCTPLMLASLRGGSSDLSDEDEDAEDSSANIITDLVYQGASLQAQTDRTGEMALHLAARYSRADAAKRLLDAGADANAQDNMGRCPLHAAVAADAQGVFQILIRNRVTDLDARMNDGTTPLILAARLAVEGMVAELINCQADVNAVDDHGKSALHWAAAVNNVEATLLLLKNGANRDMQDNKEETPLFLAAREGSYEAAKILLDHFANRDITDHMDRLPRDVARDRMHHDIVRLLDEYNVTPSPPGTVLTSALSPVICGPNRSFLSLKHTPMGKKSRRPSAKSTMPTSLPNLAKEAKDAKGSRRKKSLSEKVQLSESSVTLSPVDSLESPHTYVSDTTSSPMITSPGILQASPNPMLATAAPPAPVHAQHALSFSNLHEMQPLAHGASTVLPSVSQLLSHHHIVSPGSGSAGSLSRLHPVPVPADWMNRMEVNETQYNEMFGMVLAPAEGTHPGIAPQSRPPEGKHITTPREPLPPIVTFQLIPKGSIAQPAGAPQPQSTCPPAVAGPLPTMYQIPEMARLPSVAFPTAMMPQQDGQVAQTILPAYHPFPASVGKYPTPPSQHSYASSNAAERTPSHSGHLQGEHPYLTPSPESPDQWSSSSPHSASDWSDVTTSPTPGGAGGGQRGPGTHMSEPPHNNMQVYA

Row | Compound | composite z-score [1] | composite z-score [2] | composite z-score [3] | composite z-score [4] | composite z-score [5] | composite z-score [6] | composite z-score [7] | z-score [8] | composite z-score [9] | composite z-score [10] | composite z-score [11] | z-score [12] | z-score [13] | z-score [14] | composite z-score [15] | z-score [16] | composite z-score [17] | composite z-score [18] | composite z-score [19] | composite z-score [20]
1 | COC(=O)C(CC#Cc1ccc2c(c1)[C@]1(C(=O)N2)[C@H](c2ccc(OCCO)cc2)N2[C@H](c3ccccc3)[C@H](c3ccccc3)OC(=O)[C@H]2[C@@H]1C(=O)N1CCCCCCC1)C(=O)OC | 3.41 | 1.91 | 0.826 | 1.21 | 1.14 | 1.93 | 1.27 | -0.378 (inactive) | 3.21 | 1.45 | 1.54 | 1.37 (inactive) | 0.736 (inactive) | 2.56 (inactive) | 3.95 | -0.611 (inactive) | 1.54 | 1.84 | 1.03 | 1.17
2 | C=C(COC)/C(=C/C[C@H](OC(C)=O)c1ccccc1OCCO)c1cc(C(=O)OC)ccc1OC | -0.398 | 0.275 | -0.0948 | 1.05 | -0.738 | 0.727 | 1.28 | 0.181 (inactive) | 0.318 | -0.0003 | 1.48 | 0.909 (inactive) | -0.662 (inactive) | -0.16 (inactive) | 1.76 | 0.952 (inactive) | -0.0928 | 0.485 | 0.372 | -0.0815
3 | NCCCCCCNC(=O)[C@@H]1C[C@@H]2C(=O)N3CCC[C@H]3C(=O)N2[C@@H]1c1cccc(OCCO)c1 | 1.14 | 0.957 | -0.0347 | 0.361 | 0.0828 | 1.58 | 1.36 | 1.52 (inactive) | 0.492 | 0.249 | 1.06 | -1.18 (inactive) | -0.822 (inactive) | -0.651 (inactive) | 1.74 | 0.974 (inactive) | 0.0686 | 1.1 | 0.73 | 0.0713
4 | COCCOC(=O)N1C(=O)[C@@]2(c3cc(C#CCCO)ccc31)[C@H](c1ccccc1OCCO)N1[C@H](c3ccccc3)[C@H](c3ccccc3)OC(=O)[C@H]1[C@@H]2C(N)=O | -0.455 | -0.0702 | -0.0723 | 0.758 | 1.3 | 1.55 | 1.22 | -1.9 (inactive) | 0.806 | -0.0645 | 1.55 | 1.48 (inactive) | 0.142 (inactive) | 2.99 (inactive) | 3.08 | 2.16 (inactive) | -0.123 | 1.6 | 1.11 | 0.0111
5 | CC1CC/C=C\[C@H]2OC34C=CCN(Cn5nnc6ccccc65)C(=O)[C@H]3N(CCCCCCO)C(=O)[C@@H]4C2C(=O)O1 (stereo not given in full) | 0.372 | -1.11 | -0.176 | -0.539 | -0.964 | 2.14 | 1.59 | -0.863 (inactive) | -0.541 | -0.169 | -0.526 | 0.28 (inactive) | -0.0728 (inactive) | 0.105 (inactive) | 2.9 | 0.167 (inactive) | -0.205 | -1.09 | -0.368 | -0.33
6 | COC(=O)[C@@]1(Cc2ccc(F)cc2)[C@H]2c3cc(C(=O)N(C)C)n(CCc4ccc(O)c(O)c4)c3C[C@H]2CN1C(=O)c1ccccc1 | -0.0383 | -0.134 | 0.187 | 0.876 | 1.68 | 0.562 | 1 | 0.115 (inactive) | 0.662 | -0.374 | -0.0562 | 0.278 (inactive) | 0.955 (inactive) | 0.987 (inactive) | 2.56 | -0.365 (inactive) | 0.534 | -0.601 | 0.498 | 0.253
7 | Cc1ccc(S[C@]2(C(=O)NC3CC3)CC(=O)N(C(C)C)[C@@H]2c2ccc(CO)cc2I)cc1 | -0.113 | 0.38 | -0.0234 | 0.0084 | -0.372 | 1.89 | 1.07 | -0.0443 (inactive) | 0.933 | -0.318 | 1.27 | -0.812 (inactive) | -2.43 (inactive) | -0.2 (inactive) | 2.83 | -1.34 (inactive) | -0.0865 | -0.294 | 0.624 | -0.196
8 | CCCc1cc2c(n1CCc1ccc(Cl)cc1)C(C)C1CN(C(=O)c3ccccc3)C(C)(C(=O)OC)C21 (stereo not given) | 1.44 | 0.721 | 0.384 | 0.204 | 1.73 | 1.78 | 0.937 | 1.91 (inactive) | 1.1 | 2.27 | 0.396 | 0.318 (inactive) | -0.29 (inactive) | 1.03 (inactive) | 3.31 | -2.17 (inactive) | 0.342 | -1.01 | 1.04 | 0.131
9 | COCC(=C=CC[C@H](O)c1ccccc1OCCO)C[C@H](O)COCc1ccccc1 | -0.287 | 0.584 | -0.0004 | 1.3 | 0.41 | 1.22 | 0.571 | 0.291 (inactive) | 0.092 | 0.107 | 1.55 | -0.16 (inactive) | -1.15 (inactive) | -0.619 (inactive) | 2.71 | -0.111 (inactive) | -0.0113 | 0.513 | 0.271 | 0.312
10 | CC(C)(C)N1CC=CC23O[C@@H]4/C=C\CCCOC(=O)C4[C@H]2C(=O)N(CCCCCO)[C@@H]3C1=O (stereo not given in full) | 1.26 | -0.406 | -0.227 | -0.668 | -0.545 | -0.229 | -0.448 | -0.106 (inactive) | -1.09 | 0.176 | -0.981 | -0.143 (inactive) | 0.0289 (inactive) | -0.635 (inactive) | 0.389 | -0.938 (inactive) | -0.114 | -1.48 | -0.457 | -0.289
